This passage reports AC50 and outcome results from PubChem BioAssay (EPA / NIEHS).

Inconclusive results are not listed. Activity calls are given as the source filed them. How the source made its calls, unless noted: active means hit-call score of the fitted dose curve at least 0.9, where 1 is the maximum; inconclusive means response in the unintended direction; inactive means score below 0.9.

Test [1] relates to Thyroperoxidase (TPO), gene 54314. Put plainly: CCTE_Simmons_AUR_rTPO: CCTE's Amplex UltraRed Assay for Thyroperoxidase (TPO) Inhibition, Simmons Lab (AID 2283662).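 On AC50: potency for loss of signal meaning inhibition of peroxidase activity.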 Summed up:
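Rat thyroid microsomes (5 ug protein) with 25 uM Amplex UltraRed and 300 uM H2O2 in 200 mM phosphate buffer, 30 min at 37C in dark; fluorescence 544/590 nm. Eight concentrations, 5 nM–87.5 uM final, 0.5% DMSO, triplicate biological replicates.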

Test [2] addresses Luciferin 4-monooxygenase (Photinus pyralis) (UniProt P08659). Put plainly: CCTE_Simmons_QuantiLum_inhib_2: CCTE's Firefly Luciferase Inhibition Assay, Simmons Lab (AID 2283767). A digest of the protocol: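 Cell-free recombinant firefly luciferase (5 ng/well) in 200mM potassium phosphate with 1 mg/ml BSA, 30 min at 37C with 8 concentrations from 5 nM to 87.5 uM [final], 0.5% DMSO. Luminescence read after D-luciferin (150uM)/dATP (147uM) reagent injection, pH 7.8; triplicates.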

The nature of test [3]: ACEA_ER_AUC_viability: ACEA Biosciences xCELLigence Real-Time Cell Analysis on Estrogen Receptor Agonism for Viability (AID 2283782).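 Further: continuous compound exposure with impedance area under curve over 80 h; hit means loss of impedance signal meaning reduced cell growth or viability.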 Summed up: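 T-47D; phenol red-free RPMI1640 + 10% CS-FBS; 8 conc., 1:4 serial, max 100 uM final, ≤0.5% DMSO; n = 2; continuous exposure; impedance monitored to 80 h post-dose; AUC vs DMSO.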
A short description of test [4]: CCTE_Simmons_CellTiterGLO_HEK293T: Viability Assessment in CCTE's Assays for Thyroperoxidase (TPO) Inhibition, Simmons Lab (AID 2283665). A digest of the protocol: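 HEK293T cells in DMEM with 1% FBS, dosed 24 h at 37C with 8 concentrations, 5 nM–87.5 uM final, 0.5% DMSO. ATP measured by CellTiter Glo luminescence; loss of signal vs DMSO, three biological replicates.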
(Cellular ATP, detected with luciferase, serves as a proxy for viable cell number.)

A short description of test [5]: CCTE_Harrill_HTTr_Viability_MCF7: CCTE's 6-hour Cell Viability Assessment for the High-Throughput Transcriptomics (HTTr) Platform, in MCF-7 cells cultured in DMEM + 10% fetal bovine serum, Harrill Lab (AID 2284010; active means hit-call score of the fitted dose curve at least 0.9, where 1 is the maximum; inactive means score below 0.9). Summed up:
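MCF-7 cells in DMEM + 10% FBS, 384-well, exposed 6 h to an eight-point dilution series. Membrane integrity scored by high-content imaging of propidium iodide exclusion; bidirectional fit versus DMSO.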

A short description of test [6]: CCTE_Harrill_HTTr_CellCount_MCF7: CCTE's Cell Proliferation Assessment for the High-Throughput Transcriptomics (HTTr) Platform, Harrill Lab (AID 2284012).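 Further: intended direction is loss of nuclei count meaning fewer cells.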 A digest of the protocol:
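MCF7 cells exposed 6 hours to an eight-point dilution series; Hoechst-stained nuclei counted by high-content imaging. Bidirectional curve fitting against DMSO baseline.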

Test [7] is described as follows: TOX21_p53_BLA_p5_viability: Viability Assessment in the Tox21 HCT-116 p53 Agonism Beta-lactamase Assay, Phase 5 (AID 2283600). Summed up:
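HCT-116 p53 beta-lactamase reporter cells, 4000/well, were exposed to compound (pin transfer, 217-fold dilution) for 16 hours at 37C. Cellular ATP was read by CellTiter-Glo luminescence after 30 min at room temperature.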

The target of test [8] is Cellular tumor antigen p53 (Homo sapiens) (UniProt P04637). Kind of test: TOX21_p53_BLA_p4_ratio: Tox21 HCT-116 p53 Agonism Beta-lactamase Assay, Ratio, Phase 4 (AID 2283601). A digest of the protocol:
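Signal is the blue/green (460nm/530nm) ratio of cleaved versus uncleaved CCF4-AM substrate, read after 2 h substrate loading. Cells were HCT116 carrying the p53-responsive beta-lactamase reporter, dosed 16 h at 37C, 5% CO2; CellTiter-Glo measured in parallel.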

Test [9] concerns the target Thyroid hormone receptor alpha (Rattus norvegicus) + Thyroid hormone receptor beta (Rattus norvegicus) (UniProt P18113+P63059). Kind of test: TOX21_TR_LUC_GH3_Antagonist_Followup: Tox21 GH3 Thyroid Hormone Receptor Antagonism Luciferase Follow-Up Assay (AID 2283942). A digest of the protocol:
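Confirmatory qHTS, antagonist mode: T3 (1.0 nM final) + test cpd, 15 conc, 92 uM–5nM final, GH3 rat pituitary line, 24 h, 37C. Luc reporter, RLU vs DMSO.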

In another test the target is THRB (gene 7068) (UniProt P10828). Kind of test: TOX21_TRB_BLA_Antagonist_Followup_ratio: Tox21 Thyroid Hormone Receptor beta Antagonism Beta-lactamase (BLA) Follow-Up Assay, Ratio (AID 2283958). A digest of the protocol: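 HEK293T cells with a GAL4-TRb LBD fusion and UAS-bla reporter, 3,000 cells/well in phenol red-free DMEM with 2% charcoal-stripped FBS. Exposed 18 h at 37C to 11 concentrations in triplicate; CCF4 460:530 nm ratio after 2 h, DMSO-referenced.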

Test [10] is described as follows: TOX21_TRB_BLA_Antagonist_Followup_viability: Viability Assessment in the Tox21 Thyroid Hormone Receptor beta Antagonism Beta-lactamase (BLA) Follow-Up Assay (AID 2283961). A digest of the protocol: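 HEK293T cells with GAL4-human TRβ LBD and UAS-bla reporter, 3,000 cells/well in 2% charcoal-stripped FBS medium; 11-point concentrations in triplicate, 18 h at 37C. Viability from ATP by CellTiter-Glo luminescence, 30 min RT, same plates.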

The target of test [11] is Retinoic acid receptor RXR-alpha (Homo sapiens) (UniProt P19793). Put plainly: TOX21_TR_RXR_BLA_Antagonist_Followup_ratio: Tox21 Thyroid Hormone Receptor beta Retinoid X Receptor alpha (RXRa) Antagonism Beta-lactamase (BLA) Follow-Up Assay, Ratio (AID 2283972). A digest of the protocol: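 RXRa-UAS-bla HEK293T cells, 2,500/well in phenol red-free DMEM with 2% charcoal-stripped FBS, 5 h attachment, then compounds (11 concentrations, triplicate) for 16 h at 37C; FRET-B/GCCF4-AM substrate 2 h RT; 460:530 nm ratio, loss of signal vs DMSO.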

A short description of test [12]: TOX21_TR_RXR_BLA_Antagonist_Followup_viability: Viability Assessment in the Tox21 Thyroid Hormone Receptor beta Retinoid X Receptor alpha (RXRa) Antagonism Beta-lactamase (BLA) Follow-Up Assay (AID 2283979). Summed up:
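Follow-up compounds (11 concentrations, triplicate) were incubated 16 h at 37C/5% CO2 with HEK293T RXRa-bla cells seeded at 2,500/well in charcoal-stripped-serum medium. ATP content by CellTiter-Glo luminescence gave viability; curves fitted in both directions against DMSO.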

Sequence of Cellular tumor antigen p53 (Homo sapiens) (P04637 whole entry, looked up): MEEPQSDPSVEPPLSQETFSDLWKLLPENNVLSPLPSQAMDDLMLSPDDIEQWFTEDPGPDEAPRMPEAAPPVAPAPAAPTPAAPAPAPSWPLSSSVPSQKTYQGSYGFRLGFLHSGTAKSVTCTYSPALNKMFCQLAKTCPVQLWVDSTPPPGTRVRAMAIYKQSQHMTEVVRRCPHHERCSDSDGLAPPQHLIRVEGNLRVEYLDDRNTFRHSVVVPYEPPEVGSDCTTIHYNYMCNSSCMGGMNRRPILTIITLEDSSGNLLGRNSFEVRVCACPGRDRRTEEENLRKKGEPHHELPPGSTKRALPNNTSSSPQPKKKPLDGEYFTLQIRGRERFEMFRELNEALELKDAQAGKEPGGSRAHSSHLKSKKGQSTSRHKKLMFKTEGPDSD
Sequence of Luciferin 4-monooxygenase (Photinus pyralis) (P08659 whole entry, looked up): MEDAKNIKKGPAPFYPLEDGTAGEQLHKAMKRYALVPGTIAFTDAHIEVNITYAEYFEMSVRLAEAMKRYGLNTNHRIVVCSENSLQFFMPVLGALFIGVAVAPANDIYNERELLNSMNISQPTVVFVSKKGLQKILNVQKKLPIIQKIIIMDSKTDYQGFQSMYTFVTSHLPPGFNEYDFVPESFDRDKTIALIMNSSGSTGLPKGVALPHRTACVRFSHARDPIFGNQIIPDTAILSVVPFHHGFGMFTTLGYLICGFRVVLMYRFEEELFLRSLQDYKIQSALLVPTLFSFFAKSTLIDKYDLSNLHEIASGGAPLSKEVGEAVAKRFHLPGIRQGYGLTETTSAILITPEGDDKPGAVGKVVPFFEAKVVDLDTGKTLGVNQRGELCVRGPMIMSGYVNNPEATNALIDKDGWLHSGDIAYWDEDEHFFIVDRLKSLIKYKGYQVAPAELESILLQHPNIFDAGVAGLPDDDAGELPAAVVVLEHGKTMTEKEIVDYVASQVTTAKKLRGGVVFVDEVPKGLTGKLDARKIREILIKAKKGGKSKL
Sequence of Retinoic acid receptor RXR-alpha (Homo sapiens) (P19793 whole entry, looked up): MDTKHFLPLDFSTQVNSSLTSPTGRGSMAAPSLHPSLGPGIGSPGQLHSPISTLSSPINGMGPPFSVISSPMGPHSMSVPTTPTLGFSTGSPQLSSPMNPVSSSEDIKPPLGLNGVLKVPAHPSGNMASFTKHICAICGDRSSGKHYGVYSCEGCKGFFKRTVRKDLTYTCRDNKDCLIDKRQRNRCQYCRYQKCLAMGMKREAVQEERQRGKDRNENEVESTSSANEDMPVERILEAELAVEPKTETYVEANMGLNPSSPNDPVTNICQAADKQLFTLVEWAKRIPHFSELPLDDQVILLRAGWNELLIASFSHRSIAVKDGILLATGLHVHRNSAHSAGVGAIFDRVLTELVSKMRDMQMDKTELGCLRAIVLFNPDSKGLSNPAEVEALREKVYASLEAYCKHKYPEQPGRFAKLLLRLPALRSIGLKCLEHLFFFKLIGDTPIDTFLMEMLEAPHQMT
Sequence of THRB (gene 7068) (P10828 whole entry, looked up, the tested form may be a part): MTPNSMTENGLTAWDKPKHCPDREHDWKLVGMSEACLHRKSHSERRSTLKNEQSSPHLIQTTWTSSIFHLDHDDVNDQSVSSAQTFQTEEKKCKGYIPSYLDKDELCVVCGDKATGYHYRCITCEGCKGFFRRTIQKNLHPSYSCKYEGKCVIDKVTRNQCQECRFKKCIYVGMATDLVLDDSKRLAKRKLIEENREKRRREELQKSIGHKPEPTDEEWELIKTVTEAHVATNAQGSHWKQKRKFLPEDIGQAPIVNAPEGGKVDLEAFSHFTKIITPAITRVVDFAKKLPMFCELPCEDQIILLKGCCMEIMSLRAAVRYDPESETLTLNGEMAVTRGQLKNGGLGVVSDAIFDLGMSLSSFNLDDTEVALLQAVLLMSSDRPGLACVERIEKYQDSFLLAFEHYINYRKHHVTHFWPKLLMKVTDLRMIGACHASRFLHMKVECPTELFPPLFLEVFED

As for `Cn1c(=S)[nH]c2ccccc21`, the AC50 in [1] is 503 nM (active). Further, the call in [2] was inactive.
Regarding `O=c1cc(O)cc[nH]1`, in test [1], the result was inactive.
On to `CC1=CC(=O)CCC1`, for which the result in test [3] was inactive.
For the compound `O=C(c1ccccc1)c1ccc(O)cc1`, the compound was called inactive in test [1], in [4], in test [2], in test [5] and in test [6].
In the case of `O=c1[nH]c2ccccc2s1`, in [1], the AC50 is 31300 nM (active). Further, the call in test [2] was inactive.
On to `CCCCc1cc2ccccc2c(OCCN(C)C)n1`, for which the compound was classed as inactive in test [7] and in test [8].
For `CNC(=O)N(c1ccccc1)c1ccccc1`, the result in test [8] was inactive.
Regarding `C1CCC2(CCCCO2)OC1`, in [3], the compound was classed as inactive.
Take `COc1ccc2c(c1)N(C[C@H](C)CN(C)C)c1ccccc1S2`: the result (in test [8]; in the test with THRB (gene 7068); in test [10]; in test [11]; in test [12]) was inactive. In addition, the concentration at half-maximal activity (AC50) in [9] is 2790 nM (active).

What is called AC50 is the concentration at which the activity in the assay is half-maximal.
